This note sets out measurements from PubChem BioAssay.

Each structure is given as a SMILES string. Unmarked numbers belong to inactive results. For some of these results: Potency and affinity values are given separately. The source made the active and inactive calls. Unless noted, the rule behind the calls is not given here.

As usually defined, the inhibition is the relative decrease from the control value, in per cent.

The nature of test [1]: antimalarial activity against Dd2 strain (AID 2302;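 active = growth inhibition above 50% at the single 2 µM test dose, taken to imply half-maximal potency below 2 µM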;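 note: 0% = DMSO untreated growth and 100% = chloroquine plus artemisinin killed control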). The following applies: P. falciparum Dd2 in RBCs, LDH growth readout, 72 h; at 2 µM; hits give high values.
Test [2] in a line: HepG2 cytotoxicity, primary screen, cytotoxicity control for P. falciparum antimalarial project, cell-based, ATP luminescence (AID 2303;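 active = inhibition above 50%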;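 note: 0% = DMSO wells and 100% = digitonin-killed cells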). The following applies: HepG2 viability, 24-48 h, at 10 µM, hits give high values.
Test [3] deals with L-lactate dehydrogenase (Plasmodium falciparum (isolate CDC / Honduras)) (UniProt Q27743). The experiment in a line: PfLDH activity inhibition – cell lysate, 3D7 strain, counter-screen for P. falciparum growth inhibition project (AID 2304).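 Note: 0% = vehicle and 100% = reference inhibitor.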 Particulars: P. falciparum 3D7 crude extract, LDH APAD/NBT absorbance; at 2 µM; hits give high values. (A counterscreen serves to expose hits that act by an unwanted route or on another target.)

Test [4] can be described thus: inhibition of 3D7 malaria parasite growth – strain 3D7 (AID 2306).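 Note: 0% = DMSO wells and 100% = chloroquine plus artemisinin control wells.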 Particulars: P. falciparum 3D7 erythrocytic growth, LDH absorbance, 72 h; at 2 µM; hits give high values.
The target of test [5] is Calcium-dependent protein kinase 1 (Plasmodium falciparum (isolate 3D7)) (UniProt P62344). The test can be described thus: PfCDPK1 kinase inhibitors, biochemical, TCAMS library (AID 1159585; cut-off not given, nearly all actives have IC50 up to about 0.98 µM;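 note: inhibitors leave more ATP so luminescence rises with inhibition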). The following applies: recombinant PfCDPK1, Kinase-Glo ATP depletion luminescence. Background: Kinase-Glo reads ATP consumption through a luciferase reaction.
In test [6] the target is Plasmodium falciparum protein kinase 6 (PK6, PF3D7_1337100) (UniProt Q8IDW1). The experiment in a line: PfPK6 kinase inhibitors, biochemical, TCAMS library (AID 1159586). Particulars: recombinant PfPK6, Kinase-Glo ATP depletion luminescence.
Test [7] deals with Protein kinase 7 (PK7), Plasmodium falciparum 3D7 (PF3D7_0213400) (UniProt Q7YTF7). The test can be described thus: inhibition of Plasmodium PK7 catalytic activity – biochemical, TCAMS antimalarial set, Kinase-Glo luminescence (AID 1159587). Particulars: recombinant PfPK7, Kinase-Glo ATP depletion luminescence.
Test [8] addresses Calcium-dependent protein kinase 4 (Plasmodium falciparum (isolate 3D7)) (UniProt Q8IBS5). The experiment in a line: PfCDPK4 kinase inhibitors, biochemical, TCAMS library (AID 1159588; cut-off not given, nearly all actives have IC50 up to about 0.91 µM). Particulars: recombinant PfCDPK4, Kinase-Glo ATP depletion luminescence.

L-lactate dehydrogenase (Plasmodium falciparum (isolate CDC / Honduras)), sequence (Q27743 whole entry, looked up): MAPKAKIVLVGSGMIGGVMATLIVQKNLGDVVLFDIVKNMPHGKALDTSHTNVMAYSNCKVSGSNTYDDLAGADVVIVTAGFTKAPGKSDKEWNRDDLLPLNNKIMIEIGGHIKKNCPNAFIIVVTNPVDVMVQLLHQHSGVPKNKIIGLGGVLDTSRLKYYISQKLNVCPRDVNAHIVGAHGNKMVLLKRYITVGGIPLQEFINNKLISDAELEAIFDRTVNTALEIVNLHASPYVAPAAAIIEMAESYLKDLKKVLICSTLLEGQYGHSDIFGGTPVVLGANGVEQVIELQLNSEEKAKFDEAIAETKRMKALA
Plasmodium falciparum protein kinase 6 (PK6, PF3D7_1337100), sequence (Q8IDW1 1-305): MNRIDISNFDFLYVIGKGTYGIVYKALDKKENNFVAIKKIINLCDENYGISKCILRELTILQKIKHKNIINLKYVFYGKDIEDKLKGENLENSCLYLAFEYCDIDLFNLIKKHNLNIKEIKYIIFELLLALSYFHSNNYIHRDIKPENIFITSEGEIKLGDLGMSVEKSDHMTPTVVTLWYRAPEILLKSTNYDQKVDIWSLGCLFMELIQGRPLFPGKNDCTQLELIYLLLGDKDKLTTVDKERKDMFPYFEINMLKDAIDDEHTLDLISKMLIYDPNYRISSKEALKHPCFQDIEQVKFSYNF
Calcium-dependent protein kinase 1 (Plasmodium falciparum (isolate 3D7)), sequence (P62344 whole entry, looked up): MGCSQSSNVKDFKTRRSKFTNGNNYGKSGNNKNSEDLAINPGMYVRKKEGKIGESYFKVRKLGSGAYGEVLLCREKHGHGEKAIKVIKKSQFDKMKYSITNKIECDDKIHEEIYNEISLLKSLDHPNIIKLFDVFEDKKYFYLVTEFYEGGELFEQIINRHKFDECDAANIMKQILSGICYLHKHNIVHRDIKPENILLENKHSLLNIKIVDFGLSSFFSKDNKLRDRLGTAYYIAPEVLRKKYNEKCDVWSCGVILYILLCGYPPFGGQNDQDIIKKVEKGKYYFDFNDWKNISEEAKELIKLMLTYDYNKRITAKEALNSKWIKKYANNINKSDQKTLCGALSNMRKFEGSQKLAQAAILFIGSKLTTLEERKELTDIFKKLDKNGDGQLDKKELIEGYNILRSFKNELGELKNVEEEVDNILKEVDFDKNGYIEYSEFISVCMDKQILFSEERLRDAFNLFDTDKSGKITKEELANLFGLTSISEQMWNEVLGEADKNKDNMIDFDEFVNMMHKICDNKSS
Protein kinase 7 (PK7), Plasmodium falciparum 3D7 (PF3D7_0213400), sequence (Q7YTF7 1-343): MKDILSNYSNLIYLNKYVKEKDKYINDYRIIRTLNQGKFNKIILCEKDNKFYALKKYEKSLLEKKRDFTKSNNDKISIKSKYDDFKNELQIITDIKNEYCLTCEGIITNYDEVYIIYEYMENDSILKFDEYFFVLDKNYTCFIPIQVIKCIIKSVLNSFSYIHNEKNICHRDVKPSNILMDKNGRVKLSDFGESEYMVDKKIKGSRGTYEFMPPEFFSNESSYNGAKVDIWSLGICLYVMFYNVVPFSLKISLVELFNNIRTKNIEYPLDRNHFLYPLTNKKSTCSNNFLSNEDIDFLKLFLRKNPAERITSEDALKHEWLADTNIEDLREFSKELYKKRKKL
Calcium-dependent protein kinase 4 (Plasmodium falciparum (isolate 3D7)), sequence (Q8IBS5 whole entry, looked up): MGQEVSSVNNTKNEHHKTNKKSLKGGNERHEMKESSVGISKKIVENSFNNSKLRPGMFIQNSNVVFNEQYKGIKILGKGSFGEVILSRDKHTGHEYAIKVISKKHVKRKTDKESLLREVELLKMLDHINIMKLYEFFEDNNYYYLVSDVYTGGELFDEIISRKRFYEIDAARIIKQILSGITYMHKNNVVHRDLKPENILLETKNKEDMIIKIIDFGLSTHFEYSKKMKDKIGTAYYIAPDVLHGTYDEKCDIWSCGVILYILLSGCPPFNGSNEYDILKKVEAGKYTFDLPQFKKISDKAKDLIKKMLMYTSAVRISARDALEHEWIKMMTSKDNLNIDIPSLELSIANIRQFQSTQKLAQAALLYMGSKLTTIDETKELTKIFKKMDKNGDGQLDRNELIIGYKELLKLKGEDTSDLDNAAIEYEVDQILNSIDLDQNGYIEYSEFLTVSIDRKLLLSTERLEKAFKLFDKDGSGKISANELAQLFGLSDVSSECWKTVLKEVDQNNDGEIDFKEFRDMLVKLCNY

As for `Cc1cc(N[C@@H](Cc2ccccc2)C(=O)NCc2cccc(F)c2)nc(NCCc2cccs2)n1`, the figures for the growth inhibition in test [1] and in test [4] were 22% and 99% (active), respectively. Further, the results for the inhibition in test [2] and in test [3] were 9% and 2%, respectively. Besides, the result in test [5], in test [6], in test [7] and in test [8] was inactive.
In the case of `CCC(C)CNC(=O)CN1CN(c2ccccc2)C2(CCN(C(=O)c3ccc(Br)cc3)CC2)C1=O` (stereo not given), the growth inhibition in test [1] and in test [4] was 88% (active) in each case. In addition, the inhibition is 10% in test [2] and -2% in test [3]. Besides, the outcome in test [5], in test [6], in test [7] and in test [8] was inactive.
Regarding `COc1cc(C2C(Oc3ccccc3)C(=O)N2Cc2ccc(F)cc2)cc(OC)c1OC` (stereo not given), the growth inhibition in test [1] is 97% (active); in test [4], 100% (active). Moreover, the inhibition in test [2] was -2%; in test [3], 4%. Further, the result in test [5], in test [6], in test [7] and in test [8] was inactive.
In the case of `CCc1cn2c3c(cc(C(=O)N[C@@H](Cc4cccc(Cl)c4)[C@H](O)CNC4CC4)cc13)N(C)S(=O)(=O)CC2`, the growth inhibition in test [1] and in test [4] was 98% (active) in each case. The inhibition is 10% in test [2] and -1% in test [3]. Moreover, the result in test [5], in test [6], in test [7] and in test [8] was inactive.
On to `O=S(=O)(NCCN1CCCC1)c1cccc(-c2cccc(CNCc3ccc(F)cc3)c2)c1`, for which the growth inhibition in test [1] was 73% (active); in test [4], 99% (active). The results for the inhibition in test [2] and in test [3] were 41% and 4%, respectively. Moreover, the outcome in test [5], in test [6], in test [7] and in test [8] was inactive.
`CS(=O)(=O)Nc1ccc2[nH]cc(C3CCN(CCCCCNC(=O)/C=C/c4ccc(Cl)c(Cl)c4)CC3)c2c1`: the growth inhibition in test [1] was 0%; in test [4] it was 101% (active). Moreover, the inhibition in test [2] is 1%; in test [3], 5%. Moreover, the outcome in test [5], in test [6], in test [7] and in test [8] was inactive.
Consider `CCN(CC)CC(O)c1cc(-c2ccc(OC)cc2)nc2cc(Cl)ccc12` (stereo not given), for which the growth inhibition in test [1] is 98% (active); in test [4], 99% (active). The inhibition in test [2] is 12%; in test [3] it was -10%. Moreover, the outcome in test [5], in test [6], in test [7] and in test [8] was inactive.
As for `O=S(=O)(Nc1cc2c(cc1O)CCN(C1CCC1)CC2)c1ccc(Oc2ccc(F)cc2)cc1`, the figures for the growth inhibition in test [1] and in test [4] were 52% (active) and 99% (active), respectively. For the same compound, the inhibition in test [2] was 20%; in test [3], 0%. Further, the outcome in test [5], in test [6], in test [7] and in test [8] was inactive.
For `COc1ccc2nccc(NC(=O)OC3CCC(NCc4ccc5c(n4)NC(=O)CS5)CC3)c2c1` (stereo not given), the growth inhibition was 39% in test [1] and 98% (active) in test [4]. Moreover, the inhibition was 9% in test [2] and -6% in test [3]. Besides, the result in test [5], in test [6], in test [7] and in test [8] was inactive.
Regarding `O=C(Nc1cccc(-c2ccc(-c3nc4ccc(C(F)(F)F)cc4[nH]3)cc2)c1)Nc1ccc(Cl)c(Cl)c1`, the growth inhibition in test [1] is 51% (active); in test [4], 100% (active). For the same compound, the inhibition in test [2] was 93% (active); in test [3], -2%. For the same compound, the outcome in test [5], in test [6], in test [7] and in test [8] was inactive.
In the case of `Nc1cccc(CNCc2cccc(-c3cccc(-c4nc5ccc(C(F)(F)F)cc5[nH]4)c3)c2)c1`, the growth inhibition in test [1] was 96% (active); in test [4], 102% (active). Besides, the inhibition is 8% in test [2] and 1% in test [3]. The result in test [5], in test [6], in test [7] and in test [8] was inactive.
Take `CSc1ccc(CN2CCC(NC(=O)c3ccc(-c4cccc(C(F)(F)F)c4)s3)CC2)cc1`: the growth inhibition in test [1] was 9%; in test [4] it was 90% (active). Moreover, the results for the inhibition in test [2] and in test [3] were 68% (active) and -2%, respectively. The result in test [5], in test [6], in test [7] and in test [8] was inactive.
On to `COc1ccc2nccc(NN=Cc3ccc(Cl)cc3)c2c1`, for which the results for the growth inhibition in test [1] and in test [4] were 72% (active) and 101% (active), respectively. The inhibition in test [2] was 9%; in test [3] it was -1%. For the same compound, the outcome in test [5], in test [6], in test [7] and in test [8] was inactive.
On to `CC(C)Cc1ccc(N2CCN(CCCCNC(=O)c3ccc(NC(=O)c4cc(C(F)(F)F)cc(C(F)(F)F)c4)cc3)CC2)cc1`, for which the growth inhibition in test [1] and in test [4] was 100% (active) in each case. Further, the inhibition in test [2] was 15%; in test [3], -3%. Besides, the result in test [5], in test [6], in test [7] and in test [8] was inactive.
As for `O=C(Nc1cccc(-c2csc(-c3nc4ccccc4[nH]3)c2)c1)c1cc(=O)c2ccccc2[nH]1`, the results for the growth inhibition in test [1] and in test [4] were 39% and 98% (active), respectively. In addition, the inhibition in test [2] is 41%; in test [3] it was -2%. Also, the outcome in test [5], in test [6], in test [7] and in test [8] was inactive.
As to `COc1ccc(CCn2c(=N)c(C(=O)NCc3ccc(C)cc3)cc3c(=O)n4ccccc4nc32)cc1`, the growth inhibition in test [1] was 16%; in test [4] it was 97% (active). Also, the inhibition in test [2] is 13%; in test [3], -3%. The outcome in test [5], in test [6], in test [7] and in test [8] was inactive.
Consider `O=C(c1cccc(Br)c1)N1CCN(c2ccc([N+](=O)[O-])c(NC3CC3)c2)CC1`, for which the growth inhibition was 100% (active) in test [1] and 99% (active) in test [4]. Further, the inhibition in test [2] is 5%; in test [3], 3%. Besides, the result in test [5], in test [6], in test [7] and in test [8] was inactive.
Take `COc1cccc2c(NN=Cc3ccccc3[N+](=O)[O-])cc(C)nc12`: the growth inhibition in test [1] is 32%; in test [4] it was 99% (active). Moreover, the values for the inhibition in test [2] and in test [3] were -6% and -5%, respectively. Also, the outcome in test [5], in test [6], in test [7] and in test [8] was inactive.
As for `CCc1cn2c3c(cc(C(=O)N[C@@H](Cc4ccccc4)[C@H](O)CNCc4ccc(C)cc4)cc13)N(C)S(=O)(=O)CC2`, the results for the growth inhibition in test [1] and in test [4] were 98% (active) and 99% (active), respectively. Also, the results for the inhibition in test [2] and in test [3] were -4% and 5%, respectively. Besides, the result in test [5], in test [6], in test [7] and in test [8] was inactive.
On to `NOCCCCOc1ccc(Br)cc1`, for which the growth inhibition is -1% in test [1] and 99% (active) in test [4]. The figures for the inhibition in test [2] and in test [3] were 0% and -2%, respectively. Further, the result in test [5], in test [6], in test [7] and in test [8] was inactive.
